Outcome and AC50 data for 40 compounds are collected here from PubChem BioAssay (EPA / NIEHS).

A word on the AC50: it is the concentration giving half of the maximal activity seen.

Calls of active or inactive are those of the source. Rule for the calls: active = hit-call score of the fitted dose curve at least 0.9, where 1 is the maximum; inactive = score below 0.9.

Read-out in this assay: ABC Transporter (ABCC2), ABCC2 (gene 1244)
The experiment in a line: LTEA_HepaRG_ABCC2: Life Technologies and Expression Analysis (LTEA) Assay for ABC Transporter (ABCC2) using HepaRG (AID 2283464). The conditions noted are these: mRNA level, 48 h; actives raise or lower the signal. Here is the method:
LTEA_HepaRG is a cell based, multiplexed-readout assay that uses HepaRG, a human liver cell line, with measurements taken at 48 hours after chemical dosing on a 96-well plate.LTEA_HepaRG_ABCC2 is one of 102 assay component(s) measured in the LTEA HepaRG cell culture assay. It is a marker of Steatosis/NR mediated transport.Data from the assay component LTEA_HepaRG_ABCC2 was analyzed into 1 endpoint. This assay endpoint, LTEA_HepaRG_ABCC2, was analyzed with bidirectional fitting relative to DMSO as the negative control and baseline of activity. Using a type of inducible reporter, measures of mRNA induction for gain or loss-of-signal activity can be used to understand regulation of transcription factor activity. To generalize the intended target to other relatable targets, this assay endpoint is annotated to the transporter intended target family, where the subfamily is ABC transporter.
A total of 1060 chemcials from the ToxCast library were tested in eight-point concentration-response experiments. Cell culture and cytotoxicity assays were conducted at Thermo Fisher Scientific's Custom Services facility (Madison, WI). A single lot of human HepaRG cells (Thermo Fisher Scientific, Frederick, MD) was used for the cell culture experiments. 96-well format collagen type I coated plates of human HepaRG cells were prepared using established methods. Briefly, cryopreserved HepaRG cells were thawed, plated at a density of approximately 100,000 cells/well in HepaRG Thaw, Plate, and General Purpose media (HPRG770, Thermo Fisher Scientific), and incubated for 48 hours. 0.5% DMSO was selected as vehicle control to balance the requisite need of DMSO in HepaRG cultures to maintain differentiation (for example, baseline metabolism, proportions of hepatocytes vs. cholangiocytes), while enabling further hepatic receptor pathway activation (for example, PXR and CAR) in response to chemical exposure. 48 hours after plating, the culture medium was replaced with HepaRG Serum-Free Incudtion Media. Cells were exposed to each test chemical in duplicate and maintained in CO2 incubators for another 48 hours. Chemical plates were thawed to room temperature and 200x concentrations of treatment groups were prepared. 8-point conentration-reponse curves were made with the highest exposure at 100 uM, followed by half-log dilutions, all in 0.5% DMSO. Each test plate contained variouse controls, induction positive controls (1mM phenobarbital), cytotoxicity positive controls ([…] aflatoxin B1), vehicle controls (0.5% DMSO), and total lysis controls (0.5% DMSO). Cell morphology images were taken using an Essen IncuCyte FLR automated microscope, with six 96-well plates imaged in about 24 minutes. Images were captured and exported and JPEG files. Spent culture media was transfered to black-well plates for the LDH assay, and remaining media was sorted at -80 C for later use. Cells were treated with RLT buffer and frozen until shipped for gene expression analysis. Total RNA was isolated from the cell suspension in 75 uL of Buffer RLT (Qiagen, Germantown, MD 20874) by Quintiles/Expression Analysis (Durham, NC) using a custom isolation procedure. Total RNA from each plate well was transferred to a preamplification plate. Fluidigm's 96.96 Dynamic ArrayTM (Fluidigm, Amsterdam, the Netherlands) technology was used for gene expression analyses by quantitative reverse transcription polymerase chain reaction (qRT-PCR, performed by Quintiles/Expression Analysis, Durham, NC)89. Standard TaqManTM Assays (Applied Biosystems/ThermoFisher Scientific, Foster City, CA) were used to assess the expression of 93 genes selected based on their selectivity and sensitivity to important hepatic receptors known to be modulated by environmental chemicals; importance in human hepatocyte functionality; and hepatotoxicity. […]
Consider `O=C1CCC(N2C(=O)c3ccccc3C2=O)C(=O)N1` (stereo not given), for which the outcome was inactive.

On to `CNCc1ccc(NC(=O)c2c[nH]c3c2C(=O)CCC3)cc1`, for which the compound was called inactive.

For `On1ccccc1=S`, the compound was classed as inactive.

With `Cc1[nH]cnc1C[C@H]1CCc2c(C)c3ccccc3n2C1=O`, the AC50 was 31.3 µM (active).

On to `CCOc1cccc(-n2cc(C(=O)N3CCN(c4cc(C(=O)O)c5ccccc5c4)CC3)nc2-c2ccc(C)cc2)c1`, for which the AC50 was 77.1 µM (active).

For `COc1ccc(/C=C/S(=O)(=O)NC(=O)c2ccc(C)cc2Cl)cc1`, the result was inactive.

Regarding `CC(C)=CCC/C(C)=C\CO`, the compound was called inactive.

In the case of `CCCCC(CC)COC(=O)c1ccc(C(=O)OCC(CC)CCCC)cc1` (stereo not given), the result was inactive.

Consider `Cn1c(=O)c2c(ncn2C)n(C)c1=O`, for which the compound was called inactive.

As to `Fc1ccccc1[C@@H](F)COC1CCC(Nc2ncnc3[nH]ncc23)CC1` (stereo not given in full), the AC50 was 65.4 µM (active).

On to `Cc1ccc(N)cc1O`, for which the result was inactive.

For the compound `COc1ccc(-n2nc(C(F)F)cc2-c2ccc(S(C)=O)cc2)cc1` (stereo not given), the AC50 is 30.9 µM (active).

On to `C1=CCCC=CCCC=CCC1`, for which the result was inactive.

Turning to `Cn1c(=O)cc(Oc2ccc(F)cc2F)c2cnc(NCC(C)(C)O)nc21`, the compound was classed as inactive.

For the compound `O=P(OC(CCl)CCl)(OC(CCl)CCl)OC(CCl)CCl`, the compound was called inactive.

Turning to `CC1=CC(=O)CC(C)(C)C1`, the outcome was inactive.

As for `CCN(C(=O)c1cc(C)cc(OC[C@H](C)Nc2ccncc2)c1)C(C)C`, the compound was called inactive.

With `CC(C)(O)c1coc(S(=O)(=O)NC(=O)Nc2c3c(cc4c2CCC4)CCC3)c1`, the call was inactive.

As to `CCOC(=O)CC(CC(=O)OCC)(OC(C)=O)C(=O)OCC`, the call was inactive.

Turning to `CCc1cc(SCc2sc(-c3ccc(C(F)(F)F)cc3)nc2CN2CCN(c3ccc(OC)cc3)CC2)ccc1OCC(=O)O`, the AC50 was 93.3 µM (active).

On to `Cc1c(-c2cccnc2)c2ccccc2n1CCCCC(=O)O`, for which the outcome was inactive.

In the case of `COC(=O)CC(=O)OC`, the result was inactive.

In the case of `O=C(OC[C@H]1O[C@@H](OC(=O)c2cc(O)c(O)c(OC(=O)c3cc(O)c(O)c(O)c3)c2)[C@H](OC(=O)c2cc(O)c(O)c(OC(=O)c3cc(O)c(O)c(O)c3)c2)[C@@H](OC(=O)c2cc(O)c(O)c(OC(=O)c3cc(O)c(O)c(O)c3)c2)[C@@H]1OC(=O)c1cc(O)c(O)c(OC(=O)c2cc(O)c(O)c(O)c2)c1)c1cc(O)c(O)c(OC(=O)c2cc(O)c(O)c(O)c2)c1`, the AC50 is 15.2 µM (active).

Take `CC(C)CCCCCCOC(=O)c1ccc(C(=O)OCCCCCCC(C)C)c(C(=O)OCCCCCCC(C)C)c1`: the call was inactive.

As to `CCCCC(CC)COC(=O)CCCCCCCCC(=O)OCC(CC)CCCC` (stereo not given), the compound was classed as inactive.

In the case of `C[C@](N)(Cc1ccc(O)c(O)c1)C(=O)O`, the compound was called inactive.

For the compound `Cn1cnc([N+](=O)[O-])c1Sc1ncnc2nc[nH]c12`, the call was inactive.

Turning to `CC(C)=CCCC(C)=CC=O`, the compound was called inactive.

For `CC(C)=CCCC(C)CCO` (stereo not given), the compound was called inactive.

In the case of `CCCC(=O)OCC`, the outcome was inactive.

As for `CCCN(C1CCN(C(=O)C2CCNCC2)CC1)[C@@H]1CCc2ccc(OC)cc2C1`, the AC50 was 76 µM (active).

As for `Oc1ccc2c(c1)-c1ccccc1C2`, the outcome was inactive.

Take `CN(C)c1ccc(Cc2ccc(N(C)C)cc2)cc1`: the result was inactive.

Consider `COc1ccc2sc(C(=O)Nc3nnn[nH]3)c(OC(C)C)c2c1`, for which the AC50 is 81 µM (active).

For `O=c1n(CC2CO2)c(=O)n(CC2CO2)c(=O)n1CC1CO1` (stereo not given), the compound was classed as inactive.

As to `CC(O)CN(CCN(CC(C)O)CC(C)O)CC(C)O` (stereo not given), the compound was called inactive.

Regarding `COCCOCCOCCOC`, the compound was classed as inactive.

On to `COCCOc1cc2cc(C(=O)NC3CCN(C(C)C)CC3)n(CC(=O)Nc3ccc(Cl)cn3)c2cn1`, for which the AC50 is 37.2 µM (active).

As for `O=C1CCCCCN1`, the outcome was inactive.

On to `Nc1cccc(N)c1`, for which the compound was classed as inactive.
